Only some compounds are listed: those with a hit (about 7.2% of all), similar ones and a draw of the others.
RE007 growth inh: qHTS Assay for Inhibitors of the HIV-1 protein Vpr; S. pombe RE007 Vpr strain, BacTiter-Glo ATP luminescence, 24 h; Potency, µM (doses to about 92.2 µM), inactives show at the top dose activity change, negative = less growth, actives largely listed as inhibitors; actives 0.21% (n = 360,000); AID 651644, 2012; active = well fitted falling curve with a large enough effect; inconclusive = small, poorly fitted or top-dose-only effect; inactive = no such curve, though single readings can be large or run the other way; also: nearly all actives have a fitted effect of over 50% in size
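Fission yeast RE007 carrying one integrated HIV-1 vpr copy, seeded at OD 0.01 in PMG+AL medium with 23 nL pinned compound. Grown 24 h at 30 degrees; viability read by BacTiter-Glo luminescence after 5 min.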
Marburg entry inh: qHTS for inhibitors of binding or entry into cells for Marburg Virus; Marburg virus pseudotyped entry inhibition, cell reporter; Potency, µM (titrated, usually from 37.8 µM), without a hit: at the top dose activity change, negative = inhibition, actives largely listed as inhibitors; actives 1.8% (n = 300,000); AID 540276, 2011; calls by dose curve; tested in HEK293 cells
FMDV antiviral: High Throughput Screening for Foot and Mouth Disease Virus Antivirals. FMDV antiviral cell-based qHTS. Potency, µM (highest dose often 57.9 µM), without a hit: at the top dose activity change, negative = inhibition, usual class: inhibitors. actives 1.2% (n = 410,000); calls by dose curve; tested in HEK293T cells; also: read-out not given here; nearly all actives have a fitted effect of over 45% in size
Sm TGR inh: qHTS Assay for the Inhibitors of Schistosoma Mansoni Peroxiredoxins. Schistosoma mansoni thioredoxin glutathione reductase (TGR), Q962Y6. purified TGR, DTNB reduction, TNB absorbance 405 nm. Potency, µM (top dose mostly 114 µM), for the others: at the highest dose activity change, negative = inhibition, hits mostly inhibitors. actives 3% (n = 360,000); also: nearly all actives have a fitted effect of over 60% in size
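Kinetic colorimetric format: TGR-catalysed, NADPH-driven DTNB reduction monitored via TNB absorbance. Enzyme dispensed at 20 nM; compound exposure 15 min at room temperature before reaction start.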
LASV entry inh: qHTS for Inhibitors of binding or entry into cells for Lassa Virus; Lassa virus pseudotype entry inhibition, cell reporter; Potency, µM (doses to about 37.9 µM), for inactives: top-dose activity change, negative = inhibition, hits mostly inhibitors; actives 1.2% (n = 300,000); AID 540256, 2011; calls by dose curve; tested in HEK293 cells; also: nearly all actives have a fitted effect of over 50% in size
HCV inh: qHTS Assay for Inhibitors of Hepatitis C Virus (HCV); Potency, µM (top dose mostly 41.8 µM), for the others: top-dose activity change, negative = inhibition, hits mostly inhibitors; actives 3.4% (n = 340,000); Huh7.5.1 HCVcc-Cre infection, luciferase reporter, 44 h; AID 651820, 2012
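Seed cells (1,000/well) for 4 h; treat with compound and infect with HCVcc-Cre, moi about 0.5. Incubate 44 h, then detect luciferase activity.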
Numbers without * were called inactive; [ ] = another dose, or the depositor's remark. Unless noted, calls follow the shape of the dose curve; as a rule, active = well fitted curve in the direction sought with a large enough effect; inconclusive = small, poorly fitted or top-dose-only effect, or another doubt; inactive = no such curve, though single readings can be large; an effect the other way counts as inactive or inconclusive. % is scaled to controls: 0 for no effect and ±100 for the full control effect; potency is read from the fitted curve at half-maximal effect.

Results for COc1ccccc1OCc1nnc(SCC(=O)NCc2ccco2)n1Cc1ccco1 ?
RE007 growth inh: 3.3%; Marburg entry inh: 14.5%; FMDV antiviral: -12.2%; Sm TGR inh: 15.8µM*; LASV entry inh: -13.3%; HCV inh: -4.6%

What do the screens show for `COc1ccc(C2NC(=O)N(C)C3=C2C(=O)N(c2ccc(Br)cc2)C3)cc1` (configuration not stated)?
FMDV antiviral: -16.7%; Sm TGR inh: 6.1%; LASV entry inh: 0.3%[46.1 µM]

How did CCOc1ccc(NC(=O)C(C)Oc2ccccc2C(=O)Nc2ccc(C)c(Cl)c2)cc1 (configuration not stated) do in these assays?
RE007 growth inh: 0.5%; Marburg entry inh: -23.8%; FMDV antiviral: 26.4%; Sm TGR inh: -20.4%; LASV entry inh: -6.5%; HCV inh: 11.2µM*

How did CNC(=S)Nc1cccc(C(=O)O)c1 do in these assays?
RE007 growth inh: 2.4%; Marburg entry inh: 1.9%; FMDV antiviral: -2.7%; Sm TGR inh: 3.16µM*; LASV entry inh: 6.2%; HCV inh: 4.3%

How did CCOC(=O)C1C(C(=O)OC)=C(c2ccc(OC)cc2)c2ccccc2N1S(=O)(=O)C(F)(F)F (configuration not stated) do in these assays?
RE007 growth inh: 3.9%; FMDV antiviral: inconclusive; HCV inh: 11.2µM*

What do the screens show for `O=C(c1ccc(Br)cc1)N1CCN(CCc2ccncc2)CC1`?
Marburg entry inh: inconclusive; FMDV antiviral: -10.3%; Sm TGR inh: -0.1%; LASV entry inh: -3.5%[46.1 µM]

How did Cc1ccc(NC(=S)Nc2ccccn2)c(C)c1 do in these assays?
RE007 growth inh: 12.0%; Marburg entry inh: 3.98µM*; FMDV antiviral: 29.7%; Sm TGR inh: inconclusive; LASV entry inh: inconclusive; HCV inh: inconclusive

Results for COc1cccc(OC)c1C(=O)Nc1ccc2c(c1)N(C(C)=O)CCC2 ?
FMDV antiviral: -8.2%; Sm TGR inh: 1.2%; LASV entry inh: 19.8%[46.1 µM]

How did O=C(N/N=C/c1cn(-c2ccccc2)nc1-c1cccnc1)c1cccnc1 do in these assays?
RE007 growth inh: 2.7%; FMDV antiviral: -15.4%; Sm TGR inh: 1.1%; HCV inh: 11.6%

What do the screens show for `N#CCC(=O)Nc1ccc(C(=O)OCC(=O)Nc2ccc3ccccc3c2)cc1`?
RE007 growth inh: -3.2%; Marburg entry inh: inconclusive; FMDV antiviral: 37.1%; Sm TGR inh: -1.1%; LASV entry inh: -8.2%; HCV inh: inconclusive

Results for Clc1ccc(-c2noc(-c3cccnc3N3CCN(c4ccccc4)CC3)n2)cc1 ?
Marburg entry inh: -16.5%[46.1 µM]; FMDV antiviral: -1.2%; Sm TGR inh: -1.3%; LASV entry inh: 4.9%[46.1 µM]

What do the screens show for `COc1ccc(NC(=O)CCS(=O)(=O)c2cccc3nonc23)cc1`?
RE007 growth inh: 19.4%; Marburg entry inh: 0.8%[46.1 µM]; FMDV antiviral: 22.2%; Sm TGR inh: inconclusive; HCV inh: 2.8%

Results for CC(=O)c1c(C(C)=O)c(C)n(-c2cccc([N+](=O)[O-])c2)c1C ?
RE007 growth inh: 10.1%; Marburg entry inh: 32.0%; FMDV antiviral: -14.0%; Sm TGR inh: -1.9%; LASV entry inh: 19.8%; HCV inh: -7.9%

How did CCc1ccc(-n2c(=O)c3c(C)c(C(=O)N(C)C)sc3n(Cc3ccccc3C#N)c2=O)cc1 do in these assays?
FMDV antiviral: 0.0%; Sm TGR inh: 9.7%; LASV entry inh: 8.1%[46.1 µM]

What do the screens show for `COc1ccccc1NC(=O)C1=C(C)Nc2nc3ccccc3n2C1c1cccc(OC)c1OC` (configuration not stated)?
Marburg entry inh: -8.5%[46.1 µM]; FMDV antiviral: -6.6%; Sm TGR inh: -2.0%; LASV entry inh: 13.0%[46.1 µM]
